From PubChem
Shiga inhibitor: A qHTS for Small Molecule Inhibitors of Shiga Toxin; Vero cells, Shiga toxin protein synthesis inhibition reporter; inhibition, % at 38.7 µM; 290,000 tested, 9.2% active; in the data active means inhibition mostly above about 28%, no sharp cut-off; inactive means mostly below about 43%
HCV inhibitor: qHTS Assay for Inhibitors of Hepatitis C Virus (HCV); Huh7.5.1 HCVcc-Cre infection, luciferase reporter, 44 h; Potency, µM (doses to about 41.8 µM), most hits filed as inhibitors; 340,000 tested, 3.4% active; AID 651820, 2012
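HCVcc-Cre virus at an moi near 0.5 was added right after compound to cells cultured 4 h from seeding (1,000 cells/well). Luciferase activity was determined 44 h later, 15 min after substrate addition at RT.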
HCMV antiviral: qHTS Assay for inhibitors of the human cytomegalovirus (HCMV) | HFF cells, HCMV-luciferase reporter, 72 h; hits give low values | activity change, negative = inhibition, % at 57.5 µM | 410,000 tested, 4.5% active; in the data active means activity change below about -60%; inconclusive means no clear call, values can overlap the other calls; inactive means above about -39%
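After 16 h attachment at 37C, HFF cells received test compound and HCMV-luciferase (1 PFU/cell); reporter luminescence read 72 h later, data normalized against buffer-only and known inhibitor Salinomycin.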
Pf growth 48h: Primary qHTS for delayed death inhibitors of the malarial parasite plastid, 48 hour incubation. 310,000 tested, 5.9% active. Potency, µM (doses to about 28.7 µM), usual class: inhibitors. P. falciparum luciferase growth in erythrocytes, 48 h
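First compound was added to culture medium, then infected red cells at 0.1% parasitemia and 2% hematocrit (final). After incubation at 37 C under 5% CO2, luciferase detection reagent was dispensed and light output recorded.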
Pf growth 96h: Primary qHTS for delayed death inhibitors of the malarial parasite plastid, 96 hour incubation; P. falciparum luciferase reporter growth, 96 h; Potency, µM (top dose mostly 28.7 µM), usual class: inhibitors; 320,000 tested, 6.9% active
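Parasite growth measured via integrated firefly luciferase reporter in P. falciparum. Infected erythrocytes at 2% hematocrit, 0.05% parasitemia final were treated 96 hours at 37 C under 5% CO2, and luminescence was read.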
CHX counter: Cycloheximide Counterscreen for Small Molecule Inhibitors of Shiga Toxin | cell reporter, cycloheximide protein synthesis inhibition counterscreen | max response, % | AID 2314, 2010 | 300,000 tested, 12% active; in the data active means max response mostly above about 13%, no sharp cut-off; inactive means mostly below about 14%; further: read at 38.3 µM for the half of the compounds with a filed dose
Large screens that a line does not name were inactive. A selection: hits, their analogues and other compounds. The true share with any hit is near 21%. Unless noted, the call rests on the fitted dose curve; in most records, active means well fitted inhibition curve with a large enough effect; inconclusive means small, poorly fitted or top-dose-only effect, or another doubt; inactive means no such curve, though single readings can be large or run the other way.

CC(=O)NCCc1ccc(S(=O)(=O)Nc2ccc(NC(=O)c3ccc(F)cc3)cc2)cc1	HCV inhibitor 10µM, Pf growth 96h inconclusive
Cc1ccc(Cc2cnc(NC(=O)c3ccco3)s2)cc1	Shiga inhibitor 67, HCV inhibitor inconclusive, CHX counter 35 (no result: Pf growth 96h)
Cc1nn(-c2ccccc2)c2[nH]c(=O)c(CNCC3CCCO3)cc12 (centres undefined)	Pf growth 96h inconclusive
Cc1ccc(/C=C/C(=O)OCC(=O)Nc2cccc(S(=O)(=O)N(C)C)c2)o1	CHX counter 14
Cc1oc(C(=O)O)cc1CSCc1cc(C(=O)O)c(C)o1	CHX counter 12
COc1cccc(N2CC(C(=O)NNC(=O)c3ccc(Cl)cc3)CC2=O)c1 (centres undefined)	Pf growth 96h 5.86µM
C=C1C(=O)O[C@@H]2[C@@H]1CC/C(C)=C\CC[C@@]1(C)O[C@H]21	Pf growth 48h inconclusive, Pf growth 96h 9.53µM (no result: Shiga inhibitor, HCV inhibitor, HCMV antiviral, CHX counter)
COc1ccc(C)cc1S(=O)(=O)Nc1cccc(-c2ccc(N3CCCCCC3)nn2)c1	HCV inhibitor 10µM, Pf growth 96h inconclusive, CHX counter 20
Cc1nc(SCc2c(F)cccc2Cl)n[nH]1	CHX counter 15
O=C(CCC(=O)Nc1nnc(C2CCCCC2)s1)NCc1cccs1	Pf growth 96h 10µM
CCC(CO)Oc1cc(NC(=O)c2cccc([N+](=O)[O-])c2)c2ncn(C(C)C)c2c1 (centres undefined)	HCV inhibitor 2.82µM (no result: Shiga inhibitor, Pf growth 48h, Pf growth 96h, CHX counter)
NC(=O)C1CCCN(C(=O)Nc2cccc3ccccc23)C1 (centres undefined)	HCMV antiviral -64
Cc1csc(NC(=O)c2ccc(Br)s2)n1	Shiga inhibitor 137, CHX counter 43
COc1ccc(OC)c(/C=c2\sc3nc(-c4cccs4)nn3c2=O)c1	none
O=C(O)c1ccc2c(c1)C(=O)N(c1cccc(S(=O)(=O)Nc3cccc(C(F)(F)F)c3)c1)C2=O	none
OB(O)O	none (no result: Shiga inhibitor, HCV inhibitor, HCMV antiviral, CHX counter)
CN(C)CCNC(=O)CNC(=S)N(CCCN1CCOCC1)Cc1cccs1	none
CC(C)n1nnnc1SCC(=O)NCc1ccc2c(c1)OCO2	Pf growth 96h inconclusive
CC1CCCN(S(=O)(=O)c2ccc(NC(=O)C3CCN(C(=O)C(C)(C)C)CC3)cc2)C1 (centres undefined)	HCV inhibitor inconclusive, HCMV antiviral inconclusive, Pf growth 48h 5.2µM, Pf growth 96h 6.6µM (no result: Shiga inhibitor, CHX counter)
CCN(CC)CCNC(=O)CNC(=S)N(CCCN1CCOCC1)Cc1cccs1	HCV inhibitor inconclusive, Pf growth 96h 1.7µM
CCOc1ccc(NC(=O)c2sc3nc4n(c(=O)c3c2C)CCC4)cc1	HCV inhibitor inconclusive, Pf growth 96h inconclusive
CCOc1ccc(C(=O)N(Cc2nc(-c3cccc(C)c3)no2)C(C)C)cc1	none (no result: Shiga inhibitor, HCV inhibitor, Pf growth 48h, Pf growth 96h, CHX counter)
COc1ccc(C(=O)CN2C(=O)NC3(CCc4ccccc43)C2=O)cc1 (centres undefined)	none
CCCn1cnc2cc(NCc3cccs3)ccc21	Shiga inhibitor 106.0, HCV inhibitor inconclusive, CHX counter 32.8
CC(=O)N1CCC(=NNc2ccnc3cc(Cl)ccc23)CC1	HCMV antiviral inconclusive, Pf growth 48h 1.85µM, Pf growth 96h 2.62µM
Cc1cc(C)c2c(CC(=O)N(Cc3ccc(Cl)cc3)Cc3ccco3)coc2c1	none (no result: Shiga inhibitor, HCV inhibitor, Pf growth 48h, Pf growth 96h, CHX counter)
CCCCN(C)CCCNC(=O)C1CCN(c2nc3ccc(CC)cc3s2)CC1	HCMV antiviral -108 (no result: Shiga inhibitor, HCV inhibitor, Pf growth 48h, Pf growth 96h, CHX counter)
Cc1cccc(NC(=O)c2ccco2)c1C	Pf growth 96h 10µM
CCCc1nc2ccc(C)cn2c1Cc1ccccc1OC	none (no result: Shiga inhibitor, HCV inhibitor, Pf growth 48h, Pf growth 96h, CHX counter)
O=C(CCC(=O)c1ccc(Cl)cc1)OCC(=O)c1ccccc1	HCV inhibitor inconclusive, HCMV antiviral -65, Pf growth 96h inconclusive
CCC(=O)NC(=S)Nc1cccc(NC(=O)CC)c1	none
O=C(Nc1ccc(F)c(F)c1)C1CCN(S(=O)(=O)c2cccc3nonc23)CC1	HCV inhibitor inconclusive, HCMV antiviral -76.6, Pf growth 96h inconclusive
CC(C)Oc1ccc(C(=O)Nc2ccc([N+](=O)[O-])cc2)cc1	Shiga inhibitor 119, CHX counter 37
Cc1cn2c(=O)c(S(=O)(=O)Nc3ccc(OC(F)(F)F)cc3)c(C)nc2s1	none (no result: Shiga inhibitor, HCV inhibitor, Pf growth 48h, Pf growth 96h, CHX counter)
Cc1cccc(C(=O)Nc2cccnc2Cl)c1	Pf growth 96h inconclusive, CHX counter 12
CCOc1cc(-c2nc(-c3ccccc3OC)no2)cc(OCC)c1OCC	HCV inhibitor inconclusive (no result: Pf growth 96h)
Cc1cc(C)nc(N/N=C/c2ccccc2OCc2ccc([N+](=O)[O-])cc2)n1	Shiga inhibitor 59, Pf growth 48h inconclusive, Pf growth 96h inconclusive
CCOc1ccc(-n2cc(-c3ccccc3)c3c(N4CCN(c5ccccc5OC)CC4)ncnc32)cc1	none (no result: Shiga inhibitor, HCV inhibitor, Pf growth 48h, Pf growth 96h, CHX counter)
CCCC(=O)Nc1ccc(C(=O)NCCc2ccc(F)cc2)cc1	Pf growth 96h inconclusive, CHX counter 24
COc1ccc(N(C(=O)Cn2nnc3ccccc32)C2(C(=O)NC3CCCC3)CCCCC2)cc1	HCV inhibitor 5.62µM, HCMV antiviral inconclusive, Pf growth 48h 13.1µM, Pf growth 96h 13.1µM
Cn1c(-c2ccccc2)cnc1NCc1ccc(-c2ccccc2)cc1	Pf growth 96h inconclusive
O=[N+]([O-])c1cccc(NC(=S)N2CCCC2)c1	HCMV antiviral inconclusive, Pf growth 96h inconclusive
CN1C[C@@H]2C(c3ccc(C(F)(F)F)cc3)C3(c4ccc(C#N)cc4)CC2(C3)[C@H]1c1ccccc1 (some centres undefined)	Pf growth 48h 11.7µM, Pf growth 96h 11.7µM
Cc1ccc(-c2nn(CCC(=O)O)cc2/C=C\C(=O)c2ccc(Br)cc2)cc1	Pf growth 48h inconclusive
O=C(Cn1cnc2onc(-c3ccc(F)cc3)c2c1=O)N1CCN(c2ccccc2F)CC1	none (no result: Shiga inhibitor, HCV inhibitor, Pf growth 48h, Pf growth 96h, CHX counter)
